Measurements reported in article PMC11006913.
Where a chain is given by its changes, count along the chain named.

Key:
Experiment in all cases: PBM; 200 nM protein, PBS
Settings in all cases: dsDNA, one strand shown
VENTX [1] = molecular target: T1, VENTX (Homo sapiens, UniProt O95231 78-163, R121Q)
T1 sequence: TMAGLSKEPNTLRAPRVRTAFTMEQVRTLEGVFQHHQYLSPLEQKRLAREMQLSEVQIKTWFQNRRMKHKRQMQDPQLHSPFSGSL

HOXA4 [2] = molecular target: HOXA4 (Homo sapiens, UniProt Q00056 201-287, W262R)
HOXA7 [3] = molecular target: HOXA7 (Homo sapiens, UniProt P31268 116-202)
HOXA7 (Homo sapiens, UniProt P31268 116-202), sequence (P31268 116-202): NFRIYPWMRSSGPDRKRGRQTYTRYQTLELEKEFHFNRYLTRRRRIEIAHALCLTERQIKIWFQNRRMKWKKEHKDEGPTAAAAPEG

ALX4 = ALX4 (Homo sapiens, UniProt Q9H161 200-286)
ALX4, sequence (Q9H161 200-286): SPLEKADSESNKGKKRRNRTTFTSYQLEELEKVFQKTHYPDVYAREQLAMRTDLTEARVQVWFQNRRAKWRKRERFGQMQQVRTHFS

PRRX1 [4] = molecular target: PRRX1 (Homo sapiens, UniProt P54821 80-166, F113S)
PRRX1 (Homo sapiens, UniProt P54821 80-166, F113S), sequence (P54821 80-166 F113S): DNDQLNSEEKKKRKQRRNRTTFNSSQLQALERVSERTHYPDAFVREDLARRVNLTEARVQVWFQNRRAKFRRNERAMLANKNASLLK

HOXB6 = HOXB6 (Homo sapiens, UniProt P17509 132-218, K202E)
HOXB6, sequence (P17509 132-218 K202E): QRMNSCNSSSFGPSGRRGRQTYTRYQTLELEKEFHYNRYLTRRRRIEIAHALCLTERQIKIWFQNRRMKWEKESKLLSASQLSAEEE

HOXA4 [5] = molecular target: HOXA4 (Homo sapiens, UniProt Q00056 201-287, R217L)
HOXA4 (Homo sapiens, UniProt Q00056 201-287, R217L), sequence (Q00056 201-287 R217L): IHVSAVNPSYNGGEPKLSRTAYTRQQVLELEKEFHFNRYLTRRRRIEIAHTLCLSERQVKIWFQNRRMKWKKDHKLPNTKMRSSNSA

HOXB4 = HOXB4 (Homo sapiens, UniProt P17483 148-234, V174I)
HOXB4, sequence (P17483 148-234 V174I): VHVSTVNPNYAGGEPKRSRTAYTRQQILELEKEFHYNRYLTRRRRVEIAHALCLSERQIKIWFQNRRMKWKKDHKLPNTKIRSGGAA

HOXA4 [6] = molecular target: HOXA4 (Homo sapiens, UniProt Q00056 201-287)
HOXA4 (Homo sapiens, UniProt Q00056 201-287), sequence (Q00056 201-287): as the sequence (Q00056 201-287 R217L) above, with L17R counted along it

MSX2 [7] = molecular target: MSX2 (Homo sapiens, UniProt P35548 130-214)
MSX2 (Homo sapiens, UniProt P35548 130-214), sequence (P35548 130-214): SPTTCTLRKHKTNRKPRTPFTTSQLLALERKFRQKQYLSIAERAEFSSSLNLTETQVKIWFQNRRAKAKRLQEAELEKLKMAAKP

MSX2 [8] = molecular target: MSX2 (Homo sapiens, UniProt P35548 130-214, F161Y)
MSX2 (Homo sapiens, UniProt P35548 130-214, F161Y), sequence (P35548 130-214 F161Y): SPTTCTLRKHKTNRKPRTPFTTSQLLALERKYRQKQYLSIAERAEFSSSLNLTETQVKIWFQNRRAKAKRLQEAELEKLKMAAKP

HOXA7 [9] = molecular target: HOXA7 (Homo sapiens, UniProt P31268 116-202, W177C)
HOXA7 (Homo sapiens, UniProt P31268 116-202, W177C), sequence (P31268 116-202 W177C): as the sequence (P31268 116-202) above, with W62C counted along it

HOXA4 [10] = molecular target: HOXA4 (Homo sapiens, UniProt Q00056 201-287, W262F)
HOXA4 (Homo sapiens, UniProt Q00056 201-287, W262F), sequence (Q00056 201-287 W262F): as the sequence (Q00056 201-287 R217L) above, with L17R, W62F counted along it

VENTX [11] = molecular target: T2, VENTX (Homo sapiens, UniProt O95231 78-163, Y115F)
T2 sequence: T1 sequence with Y38F, Q44R

HOXA2 [12] = molecular target: HOXA2 (Homo sapiens, UniProt O43364 129-215, R185T)
HOXA2 (Homo sapiens, UniProt O43364 129-215, R185T), sequence (O43364 129-215 R185T): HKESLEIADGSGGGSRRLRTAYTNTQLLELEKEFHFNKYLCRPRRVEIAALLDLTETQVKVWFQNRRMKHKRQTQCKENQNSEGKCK

PAX4 = molecular target: T3, PAX4 (Homo sapiens, UniProt O43316 9-242, R200Q)
T3 sequence: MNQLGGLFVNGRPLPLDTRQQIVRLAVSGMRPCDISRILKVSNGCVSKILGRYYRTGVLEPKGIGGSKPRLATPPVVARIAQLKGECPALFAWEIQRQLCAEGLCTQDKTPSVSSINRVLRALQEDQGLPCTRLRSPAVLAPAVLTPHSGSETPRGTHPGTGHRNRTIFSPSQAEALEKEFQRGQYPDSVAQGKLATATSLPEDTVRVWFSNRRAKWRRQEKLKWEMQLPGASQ

HOXA2 [13] = molecular target: HOXA2 (Homo sapiens, UniProt O43364 129-215, R185K)
HOXA2 (Homo sapiens, UniProt O43364 129-215, R185K), sequence (O43364 129-215 R185K): as the sequence (O43364 129-215 R185T) above, with T57K counted along it

VAX1 [14] = molecular target: VAX1 (Homo sapiens, UniProt Q5SQQ9 86-172, T142I)
VAX1 (Homo sapiens, UniProt Q5SQQ9 86-172, T142I), sequence (Q5SQQ9 86-172 T142I): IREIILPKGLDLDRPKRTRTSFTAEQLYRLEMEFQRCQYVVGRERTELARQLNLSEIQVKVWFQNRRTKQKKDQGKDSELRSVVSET

PRRX1 [15] = molecular target: PRRX1 (Homo sapiens, UniProt P54821 80-166)
PRRX1 (Homo sapiens, UniProt P54821 80-166), sequence (P54821 80-166): as the sequence (P54821 80-166 F113S) above, with S34F counted along it

VAX1 [16] = molecular target: VAX1 (Homo sapiens, UniProt Q5SQQ9 86-172, K157R)
VAX1 (Homo sapiens, UniProt Q5SQQ9 86-172, K157R), sequence (Q5SQQ9 86-172 K157R): as the sequence (Q5SQQ9 86-172 T142I) above, with I57T, K72R counted along it

HOXA4 (Homo sapiens, UniProt Q00056 201-287, W262R), sequence (Q00056 201-287 W262R): as the sequence (Q00056 201-287 R217L) above, with L17R, W62R counted along it

Sequence	binding signal (VENTX [1])	binding signal (HOXA4 [2])	binding signal (HOXA7 [3])	binding signal (ALX4)	binding signal (PRRX1 [4])	binding signal (HOXB6)	binding signal (HOXA4 [5])	binding signal (HOXB4)	binding signal (HOXA4 [6])	binding signal (MSX2 [7])	binding signal (MSX2 [8])	binding signal (HOXA7 [9])	binding signal (HOXA4 [10])	binding signal (VENTX [11])	binding signal (HOXA2 [12])	binding signal (PAX4)	binding signal (HOXA2 [13])	binding signal (VAX1 [14])	binding signal (PRRX1 [15])	binding signal (VAX1 [16])
AACAATTA	11.7 upbm affinity estimate (log intensity, higher = more binding, comparable within an allelic series)	10.6 upbm affinity estimate (log intensity, higher = more binding, comparable within an allelic series)	11.2 upbm affinity estimate (log intensity, higher = more binding, comparable within an allelic series)	13.6 upbm affinity estimate (log intensity, higher = more binding, comparable within an allelic series)	11.1 upbm affinity estimate (log intensity, higher = more binding, comparable within an allelic series)	10 upbm affinity estimate (log intensity, higher = more binding, comparable within an allelic series)	11.9 upbm affinity estimate (log intensity, higher = more binding, comparable within an allelic series)	13.6 upbm affinity estimate (log intensity, higher = more binding, comparable within an allelic series)	13.6 upbm affinity estimate (log intensity, higher = more binding, comparable within an allelic series)	13.9 upbm affinity estimate (log intensity, higher = more binding, comparable within an allelic series)	13.5 upbm affinity estimate (log intensity, higher = more binding, comparable within an allelic series)	8.96 upbm affinity estimate (log intensity, higher = more binding, comparable within an allelic series)	11.3 upbm affinity estimate (log intensity, higher = more binding, comparable within an allelic series)							
ACTAATTA	12.8 upbm affinity estimate (log intensity, higher = more binding, comparable within an allelic series)	10.9 upbm affinity estimate (log intensity, higher = more binding, comparable within an allelic series)	12.1 upbm affinity estimate (log intensity, higher = more binding, comparable within an allelic series)	14.4 upbm affinity estimate (log intensity, higher = more binding, comparable within an allelic series)	12 upbm affinity estimate (log intensity, higher = more binding, comparable within an allelic series)	10.2 upbm affinity estimate (log intensity, higher = more binding, comparable within an allelic series)	12.9 upbm affinity estimate (log intensity, higher = more binding, comparable within an allelic series)	14.2 upbm affinity estimate (log intensity, higher = more binding, comparable within an allelic series)	14.2 upbm affinity estimate (log intensity, higher = more binding, comparable within an allelic series)	14.1 upbm affinity estimate (log intensity, higher = more binding, comparable within an allelic series)	13.8 upbm affinity estimate (log intensity, higher = more binding, comparable within an allelic series)	8.93 upbm affinity estimate (log intensity, higher = more binding, comparable within an allelic series)	12.8 upbm affinity estimate (log intensity, higher = more binding, comparable within an allelic series)	12.6 upbm affinity estimate (log intensity, higher = more binding, comparable within an allelic series)	14 upbm affinity estimate (log intensity, higher = more binding, comparable within an allelic series)	12.7 upbm affinity estimate (log intensity, higher = more binding, comparable within an allelic series)	13.8 upbm affinity estimate (log intensity, higher = more binding, comparable within an allelic series)	14.1 upbm affinity estimate (log intensity, higher = more binding, comparable within an allelic series)	13.7 upbm affinity estimate (log intensity, higher = more binding, comparable within an allelic series)	14.2 upbm affinity estimate (log intensity, higher = more binding, comparable within an allelic series)
CTCAATTA		10.4 upbm affinity estimate (log intensity, higher = more binding, comparable within an allelic series)		13.9 upbm affinity estimate (log intensity, higher = more binding, comparable within an allelic series)	11.2 upbm affinity estimate (log intensity, higher = more binding, comparable within an allelic series)		12 upbm affinity estimate (log intensity, higher = more binding, comparable within an allelic series)	13.8 upbm affinity estimate (log intensity, higher = more binding, comparable within an allelic series)	13.6 upbm affinity estimate (log intensity, higher = more binding, comparable within an allelic series)	13.9 upbm affinity estimate (log intensity, higher = more binding, comparable within an allelic series)	13.5 upbm affinity estimate (log intensity, higher = more binding, comparable within an allelic series)		11.4 upbm affinity estimate (log intensity, higher = more binding, comparable within an allelic series)		12.6 upbm affinity estimate (log intensity, higher = more binding, comparable within an allelic series)		13 upbm affinity estimate (log intensity, higher = more binding, comparable within an allelic series)	12.8 upbm affinity estimate (log intensity, higher = more binding, comparable within an allelic series)	13.4 upbm affinity estimate (log intensity, higher = more binding, comparable within an allelic series)	12.9 upbm affinity estimate (log intensity, higher = more binding, comparable within an allelic series)
ACTAATTG	12.3 upbm affinity estimate (log intensity, higher = more binding, comparable within an allelic series)	10.5 upbm affinity estimate (log intensity, higher = more binding, comparable within an allelic series)		13.9 upbm affinity estimate (log intensity, higher = more binding, comparable within an allelic series)	11.2 upbm affinity estimate (log intensity, higher = more binding, comparable within an allelic series)		11.8 upbm affinity estimate (log intensity, higher = more binding, comparable within an allelic series)	13.8 upbm affinity estimate (log intensity, higher = more binding, comparable within an allelic series)	13.7 upbm affinity estimate (log intensity, higher = more binding, comparable within an allelic series)	14 upbm affinity estimate (log intensity, higher = more binding, comparable within an allelic series)	13.7 upbm affinity estimate (log intensity, higher = more binding, comparable within an allelic series)		11.4 upbm affinity estimate (log intensity, higher = more binding, comparable within an allelic series)	11.9 upbm affinity estimate (log intensity, higher = more binding, comparable within an allelic series)	13.2 upbm affinity estimate (log intensity, higher = more binding, comparable within an allelic series)	12 upbm affinity estimate (log intensity, higher = more binding, comparable within an allelic series)	13.3 upbm affinity estimate (log intensity, higher = more binding, comparable within an allelic series)	13 upbm affinity estimate (log intensity, higher = more binding, comparable within an allelic series)	13.3 upbm affinity estimate (log intensity, higher = more binding, comparable within an allelic series)	13.3 upbm affinity estimate (log intensity, higher = more binding, comparable within an allelic series)
ATCAATTA	12.3 upbm affinity estimate (log intensity, higher = more binding, comparable within an allelic series)	10.7 upbm affinity estimate (log intensity, higher = more binding, comparable within an allelic series)	11.7 upbm affinity estimate (log intensity, higher = more binding, comparable within an allelic series)	14.2 upbm affinity estimate (log intensity, higher = more binding, comparable within an allelic series)	11.4 upbm affinity estimate (log intensity, higher = more binding, comparable within an allelic series)	10.1 upbm affinity estimate (log intensity, higher = more binding, comparable within an allelic series)	12.6 upbm affinity estimate (log intensity, higher = more binding, comparable within an allelic series)	14.1 upbm affinity estimate (log intensity, higher = more binding, comparable within an allelic series)	14.1 upbm affinity estimate (log intensity, higher = more binding, comparable within an allelic series)	14 upbm affinity estimate (log intensity, higher = more binding, comparable within an allelic series)	13.7 upbm affinity estimate (log intensity, higher = more binding, comparable within an allelic series)	8.98 upbm affinity estimate (log intensity, higher = more binding, comparable within an allelic series)	11.9 upbm affinity estimate (log intensity, higher = more binding, comparable within an allelic series)	11.8 upbm affinity estimate (log intensity, higher = more binding, comparable within an allelic series)	13.3 upbm affinity estimate (log intensity, higher = more binding, comparable within an allelic series)	12.2 upbm affinity estimate (log intensity, higher = more binding, comparable within an allelic series)	13.6 upbm affinity estimate (log intensity, higher = more binding, comparable within an allelic series)	12.9 upbm affinity estimate (log intensity, higher = more binding, comparable within an allelic series)	13.6 upbm affinity estimate (log intensity, higher = more binding, comparable within an allelic series)	13.1 upbm affinity estimate (log intensity, higher = more binding, comparable within an allelic series)
CTAATTAC	12.7 upbm affinity estimate (log intensity, higher = more binding, comparable within an allelic series)	10.8 upbm affinity estimate (log intensity, higher = more binding, comparable within an allelic series)	11.9 upbm affinity estimate (log intensity, higher = more binding, comparable within an allelic series)	14.4 upbm affinity estimate (log intensity, higher = more binding, comparable within an allelic series)	11.5 upbm affinity estimate (log intensity, higher = more binding, comparable within an allelic series)	10 upbm affinity estimate (log intensity, higher = more binding, comparable within an allelic series)	12.7 upbm affinity estimate (log intensity, higher = more binding, comparable within an allelic series)	14.4 upbm affinity estimate (log intensity, higher = more binding, comparable within an allelic series)	14.2 upbm affinity estimate (log intensity, higher = more binding, comparable within an allelic series)	14.1 upbm affinity estimate (log intensity, higher = more binding, comparable within an allelic series)	13.8 upbm affinity estimate (log intensity, higher = more binding, comparable within an allelic series)	8.84 upbm affinity estimate (log intensity, higher = more binding, comparable within an allelic series)	12.5 upbm affinity estimate (log intensity, higher = more binding, comparable within an allelic series)	12.7 upbm affinity estimate (log intensity, higher = more binding, comparable within an allelic series)	14.2 upbm affinity estimate (log intensity, higher = more binding, comparable within an allelic series)	12.3 upbm affinity estimate (log intensity, higher = more binding, comparable within an allelic series)	14 upbm affinity estimate (log intensity, higher = more binding, comparable within an allelic series)	14 upbm affinity estimate (log intensity, higher = more binding, comparable within an allelic series)	13.6 upbm affinity estimate (log intensity, higher = more binding, comparable within an allelic series)	14.1 upbm affinity estimate (log intensity, higher = more binding, comparable within an allelic series)
AGCAATTA	12 upbm affinity estimate (log intensity, higher = more binding, comparable within an allelic series)	10.5 upbm affinity estimate (log intensity, higher = more binding, comparable within an allelic series)	11.7 upbm affinity estimate (log intensity, higher = more binding, comparable within an allelic series)	13.8 upbm affinity estimate (log intensity, higher = more binding, comparable within an allelic series)	11.1 upbm affinity estimate (log intensity, higher = more binding, comparable within an allelic series)	9.92 upbm affinity estimate (log intensity, higher = more binding, comparable within an allelic series)	12 upbm affinity estimate (log intensity, higher = more binding, comparable within an allelic series)	13.7 upbm affinity estimate (log intensity, higher = more binding, comparable within an allelic series)	13.7 upbm affinity estimate (log intensity, higher = more binding, comparable within an allelic series)	14.1 upbm affinity estimate (log intensity, higher = more binding, comparable within an allelic series)	13.8 upbm affinity estimate (log intensity, higher = more binding, comparable within an allelic series)	8.7 upbm affinity estimate (log intensity, higher = more binding, comparable within an allelic series)	11.5 upbm affinity estimate (log intensity, higher = more binding, comparable within an allelic series)	11.8 upbm affinity estimate (log intensity, higher = more binding, comparable within an allelic series)	12.8 upbm affinity estimate (log intensity, higher = more binding, comparable within an allelic series)		13.3 upbm affinity estimate (log intensity, higher = more binding, comparable within an allelic series)	12.8 upbm affinity estimate (log intensity, higher = more binding, comparable within an allelic series)	13.3 upbm affinity estimate (log intensity, higher = more binding, comparable within an allelic series)	12.7 upbm affinity estimate (log intensity, higher = more binding, comparable within an allelic series)
CCTAATTA	12.6 upbm affinity estimate (log intensity, higher = more binding, comparable within an allelic series)	10.7 upbm affinity estimate (log intensity, higher = more binding, comparable within an allelic series)	11.8 upbm affinity estimate (log intensity, higher = more binding, comparable within an allelic series)	14.5 upbm affinity estimate (log intensity, higher = more binding, comparable within an allelic series)	11.6 upbm affinity estimate (log intensity, higher = more binding, comparable within an allelic series)	10 upbm affinity estimate (log intensity, higher = more binding, comparable within an allelic series)	12.6 upbm affinity estimate (log intensity, higher = more binding, comparable within an allelic series)	14.2 upbm affinity estimate (log intensity, higher = more binding, comparable within an allelic series)	14.2 upbm affinity estimate (log intensity, higher = more binding, comparable within an allelic series)	14.1 upbm affinity estimate (log intensity, higher = more binding, comparable within an allelic series)	13.7 upbm affinity estimate (log intensity, higher = more binding, comparable within an allelic series)	8.85 upbm affinity estimate (log intensity, higher = more binding, comparable within an allelic series)	12.3 upbm affinity estimate (log intensity, higher = more binding, comparable within an allelic series)	12.4 upbm affinity estimate (log intensity, higher = more binding, comparable within an allelic series)	14 upbm affinity estimate (log intensity, higher = more binding, comparable within an allelic series)	12.5 upbm affinity estimate (log intensity, higher = more binding, comparable within an allelic series)	13.8 upbm affinity estimate (log intensity, higher = more binding, comparable within an allelic series)	13.9 upbm affinity estimate (log intensity, higher = more binding, comparable within an allelic series)	13.6 upbm affinity estimate (log intensity, higher = more binding, comparable within an allelic series)	14.1 upbm affinity estimate (log intensity, higher = more binding, comparable within an allelic series)
